Results from PubChem BioAssay AID765 (NMMLSC, 2007).
Activity calls are given as the source filed them. Rule as the data show it: active = inhibition above about 31%; inactive = the rest.

Target: N-formyl peptide receptor 2 (Homo sapiens) (UniProt P25090)
Experiment: FPRL1 fluorescent ligand binding inhibitors, cell-based, flow cytometry, single concentration (AID 765)
Details: FPRL1-expressing cells, hits give high values; at 5.1 µM unless noted

Chain of N-formyl peptide receptor 2 (Homo sapiens) (P25090 whole entry, looked up): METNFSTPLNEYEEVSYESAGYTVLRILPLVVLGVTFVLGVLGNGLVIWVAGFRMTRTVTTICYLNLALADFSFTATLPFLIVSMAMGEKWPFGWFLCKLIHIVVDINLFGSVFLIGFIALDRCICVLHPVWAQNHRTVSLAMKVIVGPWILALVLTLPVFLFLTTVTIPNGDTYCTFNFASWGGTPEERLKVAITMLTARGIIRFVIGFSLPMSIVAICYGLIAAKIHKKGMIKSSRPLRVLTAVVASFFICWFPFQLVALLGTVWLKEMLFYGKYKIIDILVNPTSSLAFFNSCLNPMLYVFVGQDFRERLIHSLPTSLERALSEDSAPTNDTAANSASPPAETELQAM

Compound | inhibition
Fc1ccc(-c2cc(C(F)(F)F)nc(N3CCN(C(c4ccccc4)c4ccccc4)CC3)n2)cc1 | -9.4% [at 4.5 µM] (inactive)
Fc1ccc(-c2cc(C(F)(F)F)nc(N3CCN(c4ccccc4)CC3)n2)cc1 | 1.9% [at 5.5 µM] (inactive)
O=C(c1ccccc1)N1CCN(c2nc(-c3ccccc3)c3cc([N+](=O)[O-])ccc3n2)CC1 | 18.8% (inactive)
O=C(N1CCN(c2nc(-c3ccccc3)c3cc([N+](=O)[O-])ccc3n2)CC1)C(F)(F)F | -4.2% [at 5.2 µM] (inactive)
Cc1ccc(-c2cn3cccnc3n2)cc1NC(=O)C(C)C | -3.4% [at 7.6 µM] (inactive)
O=C(O)C1CC=CCC1C(=O)N1CCN(c2nc(-c3ccccc3Cl)c3cc(Br)ccc3n2)CC1 (stereo unspecified) | -6.7% [at 4 µM] (inactive)
O=C(O)CCC(=O)N1CCN(c2nc(-c3ccccc3)c3cc([N+](=O)[O-])ccc3n2)CC1 | 3.6% (inactive)
CCN1CCN(c2nc(-c3cccc(Cl)c3)c3c(n2)-c2ccccc2OC3)CC1 | -10.9% [at 5.5 µM] (inactive)
CCCC(CCC)C(=O)Nc1cc(-c2cn3cccnc3n2)ccc1OC | 19.4% [at 6.1 µM] (inactive)
CCCC(=O)Nc1cc(-c2cn3cccnc3n2)ccc1OC | 2.2% [at 7.2 µM] (inactive)
O=C(O)/C=C/C(=O)N1CCN(c2nc(-c3ccccc3)c3ccccc3n2)CC1 | 6.6% [at 5.7 µM] (inactive)
COc1cccc(-c2cc(C(F)(F)F)nc(N3CCN(c4ccccc4OC)CC3)n2)c1 | -10.4% [at 5 µM] (inactive)
Cc1ccc2nc(N3CCN(C(=O)CCC(=O)O)CC3)nc(-c3ccccc3)c2c1 | 6.9% [at 5.5 µM] (inactive)
O=C(c1cccc(F)c1)N1CCN(c2nc(-c3cccs3)cc(C(F)(F)F)n2)CC1 | -12.6% (inactive)
COc1cccc(-c2cc(C(F)(F)F)nc(N3CCN(C)CC3)n2)c1 | -18% [at 6.3 µM] (inactive)
FC(F)(F)c1cc(-c2ccco2)nc(N2CCN(C(c3ccccc3)c3ccccc3)CC2)n1 | -10.5% [at 4.8 µM] (inactive)
CN1CCN(c2nc(-c3ccccc3)c3cc(Cl)ccc3n2)CC1 | -15% [at 6.6 µM] (inactive)
CCN1CCN(c2nc(-c3ccc(Cl)cc3)cc(C(F)(F)F)n2)CC1 | -7.7% [at 6 µM] (inactive)

Compound | inhibition
COc1ccc(-c2cn3cccnc3n2)cc1NC(=O)c1cccc(Br)c1 | 0.7% [at 5.3 µM] (inactive)
COc1ccc(-c2cn3cccnc3n2)cc1NC(=O)C1CC1 | 71.5% [at 7.2 µM] (active)
Fc1ccc(-c2cc(C(F)(F)F)nc(N3CCN(c4cccc(Cl)c4)CC3)n2)cc1 | 19.5% (inactive)
COc1ccc(-c2cc(C#N)nc(N3CCN(c4ccccc4)CC3)n2)cc1 | 5.3% [at 6 µM] (inactive)
Cc1ccc2nc(N3CCN(c4ccccc4Cl)CC3)nc(-c3ccccc3)c2c1 | 33.4% [at 5.4 µM] (active)
Clc1cccc(-c2nc(N3CCN(Cc4ccccc4)CC3)nc3c2COc2ccccc2-3)c1 | 0.5% [at 4.7 µM] (inactive)
COc1ccccc1-c1cc(C(F)(F)F)nc(N2CCN(c3ccccc3OC)CC2)n1 | -2.8% [at 5 µM] (inactive)
COc1ccc(-c2cc(C(F)(F)F)nc(N3CCN(Cc4ccccc4)CC3)n2)cc1OC | 69.2% [at 4.9 µM] (active)
Cc1ccc2nc(N3CCN(C(=O)CCCC(=O)O)CC3)nc(-c3ccccc3)c2c1 | 1.1% [at 5.3 µM] (inactive)
COc1ccc(C2CC(=O)c3cnc(N4CCN(Cc5ccc6c(c5)OCO6)CC4)nc3C2)cc1OC (stereo unspecified) | 11.9% [at 4.4 µM] (inactive)
FC(F)(F)c1cc(-c2ccccc2)nc(N2CCN(c3ccccc3)CC2)n1 | -10.6% [at 5.8 µM] (inactive)
FC(F)(F)c1cc(-c2cccs2)nc(N2CCN(C(c3ccccc3)c3ccccc3)CC2)n1 | -11% [at 4.6 µM] (inactive)
COc1ccc(-c2cn3cccnc3n2)cc1NC(=O)c1ccc(C(F)(F)F)cc1 | -3.6% [at 5.4 µM] (inactive)
COc1ccc(-c2cn3cccnc3n2)cc1NC(=O)c1cc(C)cc(C)c1 | 4.9% [at 6 µM] (inactive)
COc1ccc(-c2cn3cccnc3n2)cc1NC(=O)CCCc1ccccc1 | -8.7% [at 5.8 µM] (inactive)
O=C(N1CCN(c2nc(-c3ccccc3)c3ccccc3n2)CC1)C(F)(F)F | 24.8% [at 5.8 µM] (inactive)
O=C(O)CCC(=O)N1CCN(c2nc(-c3ccccc3Cl)c3cc(Br)ccc3n2)CC1 | -2% [at 4.4 µM] (inactive)
CCC(CC)C(=O)Nc1cc(-c2cn3cccnc3n2)ccc1OC | 11.5% [at 6.6 µM] (inactive)
